Calls of active or inactive are those of the source. The calls were made as follows: active = hit-call score of the fitted dose curve at least 0.9, where 1 is the maximum; inactive = score below 0.9.
Target: Transcriptional activator Myb (Homo sapiens) (UniProt P10242)
Assay: ATG_Myb_CIS: Attagene CIS-FACTORIAL HepG2 Assay for human Myeloblastosis (Myb) Proto-Oncogene Transcription Factor (AID 2282986)
Settings: HepG2 Attagene CIS-FACTORIAL Myb reporter transcription; actives raise or lower the signal
Procedure: ATG_CIS is a cell-based, multiplexed-readout assay that uses HepG2, a human liver cell line, with measurements taken at 24 hours after chemical dosing in a 24-well plate.ATG_Myb_CIS is one of 52 assay component(s) measured or calculated from the ATG_CIS assay. It is designed to make measurements of mRNA induction, a form of inducible reporter, as detected with fluorescence intensity signals by Reverse transcription polymerase chain reaction (RT-PCR) and Capillary electrophoresis technology.Data from the assay component ATG_Myb_CIS was analyzed into 1 assay endpoint. This assay endpoint, ATG_Myb_CIS, was analyzed with bidirectional fitting relative to DMSO as the negative control and baseline of activity. Using a type of inducible reporter, measures of mRNA for gain or loss-of-signal activity can be used to understand the reporter gene at the transcription factor-level as they relate to the gene MYB. Furthermore, this assay endpoint can be referred to as a primary readout, because this assay has produced multiple assay endpoints where this one serves a reporter gene function. To generalize the intended target to other relatable targets, this assay endpoint is annotated to the dna binding intended target family, where the subfamily is MYB proteins.
Human liver HepG2 cells are transiently transfected with multiple reporter transcription units (MRTUs) in 6-well plates using FuGene 6 reagent (Roche; 3 ml FuGene/1 mg DNA). The MRTU constructs are regulated by a cis-regulating element (promoter). […] A major difference between the CIS and TRANS system is that in CIS activities of endogenous TFs are measured, whereas the TRANS assay evaluates changes in activities of exogenous, chimeric NR-Gal4 proteins. […] At the end of 24 hour incubation, total RNA was isolated using TriZol reagent (Invitrogen). The isolated RNA is then reverse-transcribed using oligo(dT) primer and Mo-MLV reverse transcriptase (Invitrogen) with DNAse I (Ambion) treatment for 30 min. The one-tenth of the produced cDNA was amplified by PCR using Taq DNA polymerase (Invitrogen) and two reporter sequence-specific primers. The PCR products were fluorescently labeled by primer extension with 6-arboxyfluorescein (6-FAM) 5'-labeled reporter sequence-specific primer (2 min at 95 C, 20 s at 68 C and 10 min at 72 C) and these products were digested with 5U of HpaI (New England Biolabs) for 2h at 37 C. The fragments were purified using Qiaquick PCR columns (Qiagen), analyzed on an ABI 3130xL genetic analyzer (Applied Biosystems) with peak positions identified by using a set of X-rhodamine (ROX)-labeled MapMarker1000 molecular weight standards (BioVentures). The raw capillary electrophoresis data was processed using Attagraph software (Attagene).

Chain of Transcriptional activator Myb (Homo sapiens) (P10242 whole entry, looked up): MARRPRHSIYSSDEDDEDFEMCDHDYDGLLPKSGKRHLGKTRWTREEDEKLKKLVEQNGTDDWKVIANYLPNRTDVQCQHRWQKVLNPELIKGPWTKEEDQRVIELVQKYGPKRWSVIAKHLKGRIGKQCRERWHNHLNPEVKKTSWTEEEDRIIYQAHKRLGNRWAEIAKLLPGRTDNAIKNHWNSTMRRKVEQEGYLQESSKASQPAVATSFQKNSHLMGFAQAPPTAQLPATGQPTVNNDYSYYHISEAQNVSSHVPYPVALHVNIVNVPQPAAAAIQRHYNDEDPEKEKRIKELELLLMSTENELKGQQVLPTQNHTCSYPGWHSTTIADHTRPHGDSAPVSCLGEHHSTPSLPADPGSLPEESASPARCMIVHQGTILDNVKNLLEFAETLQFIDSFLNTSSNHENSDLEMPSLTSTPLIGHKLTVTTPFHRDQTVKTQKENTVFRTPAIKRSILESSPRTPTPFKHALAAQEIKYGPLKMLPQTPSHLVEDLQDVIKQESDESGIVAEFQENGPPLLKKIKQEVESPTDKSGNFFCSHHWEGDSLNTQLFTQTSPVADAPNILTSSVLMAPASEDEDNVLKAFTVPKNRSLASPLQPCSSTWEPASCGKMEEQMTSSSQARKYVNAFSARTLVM

outcome, inactive:
CCCCCCC(CO)CCCC (stereo not given)
C[C@@H]1CCN(C(=O)[C@H](CCCN=C(N)N)NS(=O)(=O)c2cccc3c2NC[C@H](C)C3)[C@@H](C(=O)O)C1
CC1CC(O)CC(C)(C)C1 (stereo not given)
COc1cccc(OC)c1O
CC(=O)C1(C)CC2=C(CCCC2(C)C)CC1C (stereo not given)
COC(C)(C)CCCC(C)CC=O (stereo not given)
C=C1C[C@]23C[C@@]1(O)CC[C@H]2[C@@]12C=C[C@H](O)[C@@](C)(C(=O)O1)[C@H]2[C@@H]3C(=O)O
C[N+](C)(C)CCCCCC[N+](C)(C)C
CS(=O)(=O)c1ccc(Cl)cc1
Nc1ccc(NCCO)c([N+](=O)[O-])c1
CN1C(=O)c2ccccc2C1=O
CN(C)CCOC(C)(c1ccccc1)c1ccccn1 (stereo not given)
OCc1cccc(Oc2ccccc2)c1
CC(C)c1ccccc1O
CCCCCCCC(=O)OCC(O)CO (stereo not given)
CCOC(=O)CCc1ccccc1
CCCCCCOC(=O)CCC
C=COCCOCCOC=C
CCCCCCCCCCCCCCN(CCO)CCO
OCCCCC(O)CO (stereo not given)
CC(C)=CCCC(C)CC(=O)O (stereo not given)
CCCCCCCCCCCCCC(=O)OCC(O)CO (stereo not given)
CC1CCC(C(C)C)C(O)C1 (stereo not given)
ON=C1CCCCC1
CCOC(=O)CC(C)O (stereo not given)
CC(=O)Nc1ccc(C(=O)CCl)cc1
Cc1c(C2(c3cc(Br)c(O)c(Br)c3C)OS(=O)(=O)c3ccccc32)cc(Br)c(O)c1Br
COc1ccccc1N=Nc1c(S(=O)(=O)O)cc2cc(S(=O)(=O)O)cc(NC(C)=O)c2c1O
C=C(C#N)C(=O)OCC
CCCCC(CC)COC(C)=O (stereo not given)
CSc1c(Cl)c(Cl)c(Cl)c(Cl)c1Cl
CCNCCO
CC1(C)C2=CCCC(C)(C)[C@]23CC[C@H]1C3
CCC(=O)O[C@@H]1C[C@H]2CC[C@]1(C)C2(C)C
CCCCC(CC)COC(=O)c1ccc(O)cc1 (stereo not given)
CS(C)=O
O=C(O)CCCCCCCCCCCC(=O)O
CCOC(=O)c1ccc(N)cc1
N#Cc1cscn1
COc1ccc(OC)c(N=Nc2c(O)ccc3ccccc23)c1
